In the library only some 21% were active in any assay of this set; here they are far more common.
DRD3 agonist = qHTS of D3 Dopamine Receptor Agonist: qHTS | D(3) dopamine receptor (Homo sapiens), P35462 | D3R DiscoveRx beta-arrestin cells, luminescence, 90 min | max activation, % | 410,000 tested, 0.58% active | AID 652048, 2013; in the data active = max activation above about 30%
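Cells at 1500/well, incubated overnight, then treated with pinned compounds (dopamine as control) for 90 min at 37 degrees C. DiscoveRx reagent added for 30 - 60 minutes at room temperature; luminescence read.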
IL1B secr inh = qHTS for Inhibitors of Inflammasome Signaling: IL-1-beta AlphaLISA Primary Screen; THP-1 LPS/ATP IL-1B secretion, AlphaLISA, 16 h; hits give low values; activity change, % at 57.5 µM; 360,000 tested, 4.7% active; AID 743279, 2014; in the data active = activity change below about -50%; inconclusive = mostly about -30% to -49%
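Secreted IL-1B measured by AlphaLISA bead assay after 16 h compound exposure of THP-1 cells; compounds (final up to 57.5 uM) added 1 h before LPS (250 ng/mL) and ATP (1.25 mM) stimulation; lower signal means less secretion.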
TDP1 cell CPT = qHTS for Inhibitors of human tyrosyl-DNA phosphodiesterase 1 (TDP1): qHTS in cells in presence of CPT. chicken DT40 Tdp1-/-;hTDP1 cells + 20 nM CPT, ATP luminescence, 48 h. Potency, µM (titrated, usually from 46.2 µM), most hits filed as inhibitors. 420,000 tested, 12% active; also: nearly all actives have a fitted effect of over 55% in size
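Cell growth measured by CellTiter-Glo luminescence after a minimum 48 h, 37 C compound exposure with 20 nM CPT in Tdp1-knockout DT40 cells stably expressing hTDP1, seeded 400/well; qHTS titration format.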
DRD3 antagonist = qHTS of D3 Dopamine Receptor Antagonist: qHTS; D(3) dopamine receptor (Homo sapiens), P35462; D3R cells, DiscoveRx beta-arrestin luminescence, antagonist mode; hits give low values; max response, negative = inhibition, %; 360,000 tested, 2.5% active; in the data active = max response below about -50%; inconclusive = no clear call, values can overlap the other calls
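Cells expressing the human receptor were seeded at 1500 cells/well, incubated overnight at 37 degrees C in 5% CO2, then exposed to library compounds with dopamine controls for 90 minutes at 37 degrees C before luminescent detection.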
DT40 TDP1 no CPT = qHTS for Inhibitors of human tyrosyl-DNA phosphodiesterase 1 (TDP1): qHTS in cells in absence of CPT; Potency, µM (titrated, usually from 46.2 µM), actives largely listed as inhibitors; DT40 Tdp1-/- hTDP1 cells, no CPT, ATP luminescence, 48 h; AID 686978, 2013; 420,000 tested, 15% active; also: nearly all actives have a fitted effect of over 55% in size
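Growth kinetics read by CellTiter-Glo luminescence after ≥48 hr at 37 °C. Cells: DT40 Tdp1-/- stably carrying human TDP1, 400 per well, compound exposure in the absence of CPT (DMSO vehicle).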
ClpP mod = qHTS Assay for Activators of ClpP; purified B. subtilis ClpP, FRET peptide cleavage, 20 min; 340,000 tested, 1.9% active; Potency, µM (highest dose often 57.5 µM); ATP-dependent Clp protease proteolytic subunit (Bacillus subtilis (strain 168)), P80244; active = well fitted falling curve with a large enough effect; inconclusive = small, poorly fitted or top-dose-only effect; inactive = no such curve, though single readings can be large or run the other way; also: the source files actives as falling curves though it sought activators and does not explain the sign; nearly all actives have a fitted effect of over 65% in size
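ClpP 10 microg/mL final, pH 8 Tris/KCl buffer with BSA, glycerol, Tween-20; compound pinned in; FRET-FV substrate; RT 20 min; Ex320/Em430; ΔFRET vs ADEP 5.8 microM, DMSO, no enzyme.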
Each line names hits and unclear results; the compound was inactive in the other large screens. Unless noted, calls follow the shape of the dose curve; as a rule, active = well fitted inhibition curve with a large enough effect; inconclusive = small, poorly fitted or top-dose-only effect; inactive = flat fitted curve, though single readings scatter.

COC(=O)C1=C(C)NC2=C(C(=O)C(C(=O)OC)C(c3ccc(OC)cc3)C2)C1c1ccccn1 (configuration not stated)	ClpP mod inconclusive
Cc1ccc(C(=O)Nc2c(-c3ccccc3)nc3ccccn23)cc1	none (no result: IL1B secr inh, DRD3 antagonist)
C/C(CC(=O)Nc1ccc(N(C)C)cc1)=N\NC(=O)c1ccccn1	TDP1 cell CPT inconclusive, DT40 TDP1 no CPT 15µM
CN(C)CCCN(C(=O)c1ccc2c(c1)OCCO2)c1nc2ccccc2s1	TDP1 cell CPT inconclusive, DT40 TDP1 no CPT 16µM (no result: IL1B secr inh, DRD3 antagonist)
Cc1ccc(-c2nc(CN3CCCC(C(=O)N4CCOCC4)C3)c(C)o2)cc1 (configuration not stated)	none
COc1ccccc1CNC(=O)CN(C)Cc1ccc(SC)cc1	TDP1 cell CPT 16.4µM, DT40 TDP1 no CPT 23.1µM (no result: ClpP mod)
Cc1nnc(N2C(=O)c3cccc4c([N+](=O)[O-])ccc(c34)C2=O)s1	IL1B secr inh -95, TDP1 cell CPT 7.3µM, DT40 TDP1 no CPT 4.6µM
CN(Cc1ccccc1)c1ccc2cc(S(=O)(=O)N3CCCCC3)ccc2n1	TDP1 cell CPT 10.3µM, DT40 TDP1 no CPT 9.2µM, ClpP mod inconclusive (no result: IL1B secr inh, DRD3 antagonist)
Cn1c(O)c(C(C#N)=C2N=c3ccccc3=N2)c2ccccc21	TDP1 cell CPT 8.2µM, DT40 TDP1 no CPT 11.6µM
CCOC(=O)Cn1cccc1-c1nc(-c2ccc(OC)cc2)c(-c2ccc(OC)cc2)s1	none (no result: IL1B secr inh, DRD3 antagonist, ClpP mod)
COc1ccc(OCC(=O)N2CCN(c3nnc(-c4ccccc4)c4ccccc34)CC2)cc1	IL1B secr inh -66, TDP1 cell CPT 16µM, DT40 TDP1 no CPT 18µM
C#CCOC(=O)Nc1ccc(=O)n(Cc2c(Cl)cccc2Cl)c1	ClpP mod 28µM
Cc1ccccc1NS(=O)(=O)c1ccc(C(=O)N2CCN(c3ccccc3O)CC2)cc1	IL1B secr inh inconclusive, TDP1 cell CPT 12µM, DT40 TDP1 no CPT 15µM
C=CC1=CCN(S(=O)C(C)(C)C)[C@@H]1CCO (some centres not stated)	none
Cc1[nH]c2ccccc2c1C(=O)COC(=O)c1cccc(S(=O)(=O)N2CCCCC2)c1	TDP1 cell CPT 18µM, DT40 TDP1 no CPT inconclusive
CCOC(=O)c1c(C)[nH]c(C(=O)Cn2nnc(-c3ccccc3Cl)n2)c1C	none
COc1ccc(C(=O)CCC(=O)Nc2ccc(C)c(Cl)c2)cc1	none (no result: IL1B secr inh, DRD3 antagonist)
CC(c1ccccc1)n1c(N2CCNCC2)nc2c1c(=O)[nH]c(=O)n2C (configuration not stated)	none
Cc1cc(C)cc(N(CC(=O)NC2CCC(C)CC2)S(=O)(=O)c2c(C)noc2C)c1 (configuration not stated)	TDP1 cell CPT 21µM, DT40 TDP1 no CPT inconclusive
COc1ccc(CC(=O)Nc2ccccc2-c2ccccc2)cc1OC	TDP1 cell CPT 16µM, DT40 TDP1 no CPT 21µM
O=C(CCc1nc2sc3c(c2c(=O)[nH]1)CCCC3)Nc1ccccc1Cl	TDP1 cell CPT inconclusive, DT40 TDP1 no CPT inconclusive (no result: ClpP mod)
CN(Cc1ccon1)C(=O)c1cnn(-c2nccc(-c3ccc4c(c3)OCO4)n2)c1C1CC1	none (no result: DRD3 agonist, IL1B secr inh, DRD3 antagonist, ClpP mod)
COc1ccc(CCNC(=O)CCOc2ccc(C(C)(C)C)cc2)cc1OC	TDP1 cell CPT inconclusive, DT40 TDP1 no CPT inconclusive
COc1ccc(Cl)cc1NC(=O)c1cn(C2CCCC2)c(=O)c2c1c1ccccc1n2C	TDP1 cell CPT inconclusive, DT40 TDP1 no CPT inconclusive (no result: IL1B secr inh, DRD3 antagonist)
Cc1ccc(C(=O)Nc2cccc(-c3cn4ccccc4n3)c2)cc1	IL1B secr inh -52, TDP1 cell CPT inconclusive, DT40 TDP1 no CPT inconclusive (no result: ClpP mod)
O=C(Sc1ccc(Cl)cc1)c1ccccn1	IL1B secr inh -83, TDP1 cell CPT 16µM, DRD3 antagonist inconclusive, DT40 TDP1 no CPT 16µM (no result: ClpP mod)
CCCCCC1CCC(c2n[nH]c(=S)n2C)CC1 (configuration not stated)	TDP1 cell CPT 7.31µM, DT40 TDP1 no CPT 2.91µM (no result: ClpP mod)
C[C@@H]1CN([C@@H](C)CO)C(=O)c2cccc(NC(=O)C3CCCCC3)c2O[C@@H]1CN(C)C(=O)NC1CCCCC1	TDP1 cell CPT inconclusive, DT40 TDP1 no CPT inconclusive
Cc1cccc(-c2nc(=S)c3c(n2Cc2ccco2)CCCC3)c1	TDP1 cell CPT 21µM, DT40 TDP1 no CPT inconclusive
CCCn1c(C(C)Nc2nc(C)cs2)nc2cc(Cl)c(Cl)cc21 (configuration not stated)	TDP1 cell CPT inconclusive, DT40 TDP1 no CPT inconclusive
O=C(CSc1nccn1Cc1ccccc1)Nc1ccc2c(c1)OCCO2	none (no result: IL1B secr inh, DRD3 antagonist)
Cc1ccc(C)n1-c1cc(S(=O)(=O)N2CCOCC2)ccc1N1CCCC1	TDP1 cell CPT 21µM, DT40 TDP1 no CPT 26µM
COc1ccc(-c2cc(-c3ccccc3)nc(SCC(=O)Nc3nccs3)c2C#N)cc1	TDP1 cell CPT inconclusive, DT40 TDP1 no CPT 8.2µM, ClpP mod 28µM
O=C(NCC1CCCO1)C1CCN(S(=O)(=O)N2CCCC2)CC1 (configuration not stated)	none
O=C(COc1ccccc1F)Nc1ccc(OCc2cc(=O)n3ccccc3n2)cc1	none (no result: IL1B secr inh, DRD3 antagonist)
COCCn1cnc2c1c(=O)[nH]c(=O)n2Cc1ccccc1	none
O=C(NC1C/C=C\C(c2ccccc2)N(c2ccccc2)C(=O)C1)OCC1c2ccccc2-c2ccccc21 (configuration not stated)	IL1B secr inh inconclusive, DT40 TDP1 no CPT 0.164µM
CCC(=O)N1CCc2cc(Br)cc(S(=O)(=O)CCC(=O)N3CCN(c4cccc(C)c4)C(C)C3)c21 (configuration not stated)	TDP1 cell CPT inconclusive, DT40 TDP1 no CPT inconclusive (no result: IL1B secr inh, DRD3 antagonist)
Cc1ncc2c(c1CNC(=O)c1ccc3c(c1)OCO3)CCN(C(=O)c1cnsn1)C2	none (no result: DRD3 agonist, IL1B secr inh, DRD3 antagonist, ClpP mod)
Cc1oc2ncn(CC(C)C)c(=O)c2c1C(=O)NCCCN(C)Cc1ccccc1	none (no result: IL1B secr inh, DRD3 antagonist)
COc1ccc(N2CCN(S(=O)(=O)CCNC(=O)c3ccc(Br)o3)CC2)cc1	none
Cn1ccnc1C(OC(=O)c1ccc(Cl)cc1)C(F)(F)F (configuration not stated)	DT40 TDP1 no CPT inconclusive
Cc1cc(C)nc(SCC(=O)N/N=C/C=C/c2ccccc2)n1	TDP1 cell CPT inconclusive, DT40 TDP1 no CPT inconclusive
COc1cc2c(cc1OC)C(C1C(=O)CCCC1=O)N(C(=O)CCl)CC2 (configuration not stated)	none
COc1ccc(N2C(=S)N=C(Nc3ccccc3)C23CCCCC3)cc1	TDP1 cell CPT inconclusive
CSCc1c(C(=O)OCC(=O)NC2CCCCC2)oc2ccccc12	TDP1 cell CPT inconclusive, DT40 TDP1 no CPT inconclusive
Cc1cccc(N(CC(=O)NCCSCc2ccc(Cl)cc2)S(C)(=O)=O)c1C	TDP1 cell CPT 18µM, DT40 TDP1 no CPT 26µM (no result: IL1B secr inh, DRD3 antagonist)
